CCHFV vOTU inh – CCHFV vOTU protease inhibitors, primary screen, biochemical, Pep-AMC substrate, fluorescence; Crimean-Congo hemorrhagic fever virus L polyprotein viral ovarian tumor (vOTU) protease …; inhibition, % at 11.5 µM; 0.55% of 370,000 active; AID 651958, 2012
Mtb FBA inh – Mtb FBA enzyme inhibitors, primary screen, biochemical, fluorescence, strain H37Rv; AID 588726, 2011; 2.3% of 360,000 active; purified M. tuberculosis FBA, fluorescence read-out; inhibition, % at 1 µM; Fructose-bisphosphate aldolase (Mycobacterium tuberculosis (strain ATCC 25618 / H37Rv)), …; in the data active = inhibition above about 27%
Target sequence (P9WQA3 whole entry, looked up): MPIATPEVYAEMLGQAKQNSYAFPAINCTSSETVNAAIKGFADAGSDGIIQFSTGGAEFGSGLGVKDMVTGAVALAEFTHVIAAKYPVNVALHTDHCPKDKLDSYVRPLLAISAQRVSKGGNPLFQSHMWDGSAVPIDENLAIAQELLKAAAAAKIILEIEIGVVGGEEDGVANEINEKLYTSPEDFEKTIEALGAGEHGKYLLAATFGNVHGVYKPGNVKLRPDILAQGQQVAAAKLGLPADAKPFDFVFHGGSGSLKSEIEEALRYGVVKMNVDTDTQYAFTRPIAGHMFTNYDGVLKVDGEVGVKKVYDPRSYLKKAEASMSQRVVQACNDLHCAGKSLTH
GDH-TPI inh – GDH-TPI coupling enzyme inhibitors, primary screen, artefact control for M. tuberculosis FBA inhibitor project, biochemical, absorbance, full deck. GDH-TPI coupled enzyme counterscreen, NADH absorbance. inhibition, % at 4.8 µM. 1.2% of 360,000 active
BH1578 lux ind – inducers of Vibrio cholerae quorum light production without autoinducers, primary screen, BH1578 luxS cqsA deficient, single point; V. cholerae BH1578 lux reporter, luminescence, 6 h; activation, % at 18.7 µM; 0.16% of 350,000 active; AID 588436, 2011; in the data active = activation mostly above about 9.7%, no sharp cut-off
Numbers stand for hits; – = inactive; · = not tested or not shown; + = active, no number. Most compounds without a hit are left out; they make up all but 3.9% or so of the library. Rule as the data show it, unless noted: active = inhibition above about 30%; inactive = the rest.

SMILES	CCHFV vOTU inh	Mtb FBA inh	GDH-TPI inh	BH1578 lux ind
CCc1cc(=O)oc2c(C)c(OC(C)C(=O)NCCCN3CCOCC3)ccc12 (centres undefined)	–	–	–	–
COCc1c(C(=O)N/N=C/c2ccc(C)o2)nnn1-c1nonc1N	–	–	38	–
O=C(O)c1ccccc1N=Nc1ccc(O)cc1	–	–	35.8	–
Cc1oc2c(CN3CCCC3)c(O)ccc2c(=O)c1-c1ccccc1	·	118.3	–	–
CC(=O)Nc1ccc(NC(=O)c2cc(=O)c3cc(C)cc(C)c3o2)cc1	–	–	–	–
CCC12OC(=N)C(C#N)(C1C)C(C#N)(C#N)C(c1ccccc1)O2 (centres undefined)	–	144	–	–
CCN(CC)CCCNC(=O)c1cc2c(-c3ccc(Cl)cc3)nn(C)c2s1	–	–	–	–
CC(=O)N1CCN(C2=NC(=O)/C(=C/c3ccc(OS(=O)(=O)c4ccccc4)cc3)S2)CC1	–	–	31	–
CCN(C[C@H]1N[C@@](CC)(C(=O)OC)[C@H]2C(=O)N(C)C(=O)[C@@H]12)C(=O)c1ccc(C(C)(C)C)cc1	–	–	–	–
Fc1cc(F)cc(NC(=S)NN2CCOCC2)c1	–	–	–	–
O=C(Nc1ccc2oc(-c3ccccc3)nc2c1)C1CCCO1 (centres undefined)	–	+	–	–
O=C(Nc1ccc(C(=O)O)cc1)/C(=C\C=C\c1ccccc1)NC(=O)c1ccccc1Br	–	–	52	·
COc1cccc(/C=N/NC(=O)c2ccncc2)c1OC(=O)c1ccc(Br)cc1	·	–	–	–
Cc1cccc(NC(=O)C2CC(=O)N/C(=N/N=C/c3ccco3)S2)c1 (centres undefined)	–	–	57	–
CC(=O)c1ccc(Nc2nc(C(N)C3CCCCC3)cs2)cc1 (centres undefined)	–	–	33.6	–
COc1cccc2[nH]c3c(=O)n(CCCN4CCOCC4)cnc3c12	–	147	–	–
CCN(CC)c1ccc(/C=N/NC(=O)CCC(=O)NCc2ccccc2)c(O)c1	–	–	40	–
Cn1cnc2c(=O)sc3ccccc3c21	–	–	–	–
C=CCNC(=O)COC(=O)COc1ccc(Cl)cc1C	–	–	–	–
Cc1cccc(-c2cc3nc(C)cc(NCCCn4ccnc4)n3n2)c1	–	–	–	–
COc1ccc(-c2nc(C#N)c(N3CCC(C)CC3)o2)cc1	–	115	–	–
Cc1ccc(-c2cc(-c3ccc(F)cc3)nc(N)c2C#N)o1	–	155	–	–
CCCCCCCCn1ccc(=N)cc1	–	–	–	–
Cc1cc(-c2ccccc2)c2ccc(NC(=O)C(C)(C)C)nc2n1	–	–	46	–
CN(n1cnc2ccccc2c1=O)S(C)(=O)=O	–	–	–	–
SMILES	CCHFV vOTU inh	Mtb FBA inh	GDH-TPI inh	BH1578 lux ind
Oc1cccc2c(NC(=S)Nc3ccc(OC(F)F)cc3)cccc12	–	–	–	–
C/C(CC(=O)Nc1cccnc1)=N\NC(=O)C(=O)Nc1cccc(C)c1	–	–	–	–
CC1(C(=O)Nc2ccc3c(c2)OCCO3)CSCC(=O)N1C1CCN(Cc2ccccc2)CC1 (centres undefined)	–	·	·	·
C=C(C)Cc1c(C)c(C#N)c2[nH]c3ccccc3n2c1=O	–	+	–	–
Cc1ccc(CN2CCSc3ccc(C(=O)NCCCN4CCN(C)CC4)cc32)cc1	–	161	–	–
C=CCN(CC=C)Cc1cc(=O)oc2cc(OC)ccc12	–	–	·	·
O=C(CCCn1c(SCc2cc(=O)n3ccccc3n2)nc2ccccc2c1=O)NCC1CCCO1 (centres undefined)	–	–	33	–
CCCCc1c(-c2ccccc2OC)ncn1Cc1ccc(C)cc1	–	·	·	·
CC(=O)NC1=C(N2CC2C)C(=O)C(NC(C)=O)=C(N2CC2C)C1=O (centres undefined)	–	–	32	–
Cc1ccc(NC(=O)c2cccc3c2C(=O)N(C2CCCCC2)C3)cc1	–	–	–	–
COc1ccc(CCN=C(C)C2=C(O)C(c3ccccc3)OC2=O)cc1OC (centres undefined)	–	–	–	–
Nc1c(-c2ccccn2)cnn1-c1nc(-c2ccc(F)cc2)cs1	–	–	–	–
COc1ccc2cc(CN(C(=O)Nc3ccccc3)C3CCCC3)c(=O)[nH]c2c1	–	–	–	–
N#Cc1c(C(F)(F)F)cc(-c2cccs2)nc1SC(C(=O)O)c1ccccc1 (centres undefined)	–	–	–	–
COc1cc(C=Cc2nnc3c4ccccc4cnn23)cc(OC)c1OC	–	–	55	–
N#Cc1nc(-c2ccccc2)oc1N1CCCCC1	·	+	–	–
CC12CCC(C(=O)Nc3cccc(Cl)c3Cl)([C@H](Br)C1=O)C2(C)C (some centres undefined)	–	113.1	–	–
Cc1ccc(NC(=O)CNc2ccc(Cl)c(Cl)c2)cc1S(=O)(=O)N(C)C	–	–	–	–
C/C(=N\N=c1/sc2ccccc2n1C)c1ccccn1	–	–	–	–
CN(C)c1ccc(C=c2c3ccccc3n3c2c2ccccc2[n+]3C)cc1	–	–	–	–
CSc1nncn1/N=C/c1ccc2c(c1)OCO2	–	–	35	–
CNC(=O)COC(=O)/C=C/c1nc2ccccc2s1	–	–	–	–
Cc1ccc(NC(=O)/C(=C\C=C\c2ccccc2)NC(=O)c2ccccc2)cc1	–	–	51	–
O=C(NCc1ccccc1Cl)c1ccc(CSc2nc3ccncc3[nH]2)cc1	–	150	–	–
Cn1c(-c2ccc(Cl)cc2)ccc(C#N)c1=O	–	–	–	–
SMILES	CCHFV vOTU inh	Mtb FBA inh	GDH-TPI inh	BH1578 lux ind
CC1CN(C(=O)c2ccc(-c3cccc(C(F)(F)F)c3)o2)CC(C)O1 (centres undefined)	–	–	–	–
O=C(N/N=C/c1cccc2ccccc12)c1cc2ccccc2o1	–	–	–	–
O=CNc1cc(-c2ccsc2)cn2c(-c3ccccc3)cnc12	–	–	–	–
C=C(C)COc1ccc(-c2nc(N)ncc2-c2ccc(OC)c(OC)c2)c(O)c1	–	–	–	–
Cc1nc(N2CCC(C)CC2)c2c(C)c(C(=O)Nc3cccc(C(F)(F)F)c3)sc2n1	–	–	–	–
Cc1ccccc1C(=O)Nc1ccc(C(=O)N/N=C/c2ccc(O)cc2)cc1	–	–	34	–
Cc1nnc(-c2ccc(Cl)cc2)[nH]c1=O	–	–	–	–
Cc1cccc(C)c1NC(=O)Cc1cccs1	–	–	–	–
CCCCn1c(=O)cc(C)n(-c2ccccc2)c1=O	–	–	–	–
CN(C)c1ccc(C(=O)C(O)c2ccccc2Cl)cc1 (centres undefined)	–	–	46	·
Cc1ccc(S(=O)(=O)N2CCC(C(=O)Nc3ccccc3N3CCCC3)CC2)c(C)c1	–	–	–	–
C#Cc1ccc(NC(=O)C2(C)CCN2C(=O)C/C=C/c2ccccc2)cc1 (centres undefined)	–	–	–	–
COc1ccc(C(=O)Oc2cc(/C=N/NC(N)=S)ccc2OC)cc1	–	–	–	–
CNc1ccccc1C(=O)OC(C)C(=O)Nc1ccc(Cl)cn1 (centres undefined)	–	112	–	–
CCn1c(=S)sc2c(=O)n(-c3ccccc3)c(=S)[nH]c21	–	–	35.4	–
